Source: PubChem BioAssay (NCATS)
Unmarked numbers belong to inactive results. Records with an inconclusive call do not appear. The source made the active and inactive calls. Calls come from the whole dose curve; as a rule, active = well fitted curve in the direction sought with a large enough effect; inconclusive = small, poorly fitted or top-dose-only effect, or another doubt; inactive = no such curve, though single readings can be large; an effect the other way counts as inactive or inconclusive.

Experiment: qHTS of Nrf2 Activators: LOPAC Validation (AID 624149); note: 0% is about no effect
Details: Nrf2/ARE reporter cell assay; series mostly up to 46.1 µM; activation: at the top concentration
Method in brief: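 Luminescence read-out of ARE-luciferase activation: AREc32_Fluc cells treated with compounds for 24 hr at 37 deg C, then lysed with Steady-Glo for 30 min at room temperature before reading.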
In the case of `O=c1cc(-c2ccccc2)[nH]c2nc(Cl)ccc12`, the “activation” value is reported as -0.209%.
With `Cn1cc(C(F)(F)F)nc1-c1ccc(OCC(O)CNCCOc2ccc(O)c(C(N)=O)c2)cc1` (centres undefined) the “activation” value was -0.573%.
In the case of `Brc1c(Br)c(Br)c2[nH]cnc2c1Br`, the “activation” value is reported as -0.818%.
For `O=C(N[C@@H](Cc1ccccc1)C(=O)CCl)OCc1ccccc1`, the “activation” value was -0.329%.
In the case of `C=C1C[C@@]23CC[C@H]4[C@@](C)(CCC[C@@]4(C)C(=O)OC4OC(CO)C(O)C(O)C4O)[C@@H]2CC[C@]1(OC1OC(CO)C(O)C(O)C1OC1OC(CO)C(O)C(O)C1O)C3` (some centres undefined), the “activation” value is reported as 0.407%.
With `CN1Cc2sccc2C(c2ccc(O)c(O)c2)C1` (centres undefined) the “activation” value was 1.4%.
In the case of `Nc1ncnc2c1c(-c1ccc(Oc3ccccc3)cc1)cn2C1CCCC1`, the “activation” value is reported as 7.41%.
For `CCCCCCCC/C=C\CCCCCCCC(=O)NCCc1ccc(O)c(O)c1`, the “activation” value was 1.81%.
In the case of `COc1cc(/C=C(\C#N)C(=O)Nc2nnc(C(F)(F)F)s2)ccc1OCc1ccc(C(F)(F)F)cc1C(F)(F)F`, the “activation” value is reported as 12.8%.
In the case of `COc1ccc(-c2cc3ncc(C)n3c(Nc3ncccc3C(N)=O)n2)cc1OC`, the “activation” value is reported as 0.99%.
For `O=C1Nc2ccc(I)cc2/C1=C/c1cc(Br)c(O)c(Br)c1`, the “activation” value was 24.5%.
For `CN1CCc2cc(Cl)c(O)cc2[C@@H](c2ccccc2)C1`, the “activation” value was -2.52%.
With `C[C@](Cc1ccc(O)c(O)c1)(NN)C(=O)O` the “activation” value was -1.91%.
With `COc1cc([C@@H]2c3cc4c(cc3[C@H](O)C3COC(=O)[C@@H]32)OCO4)cc(OC)c1OC` (some centres undefined) the “activation” value was 0.948%.
In the case of `NCC(O)C1CCCCCCC1` (centres undefined), the “activation” value is reported as 1.06%.

Experiment: HTS Assay for Allosteric Antagonists of the Human D2 Dopamine Receptor: Hit Validation in HTRF (AID 624455); note: potency is the fitted concentration of half-maximal effect;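 note: stable D1 dopamine receptor cell line scored for blocking the D1 response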; for activity, negative = inhibition: % is set by controls: 0 for no effect and ±100 for the full control effect
Details: Cells stably expressing D1 dopamine receptor, inhibition mode; series mostly up to 46.1 µM; activity, negative = inhibition: at the top concentration
Method in brief: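 First, antagonism was screened by calcium flux in a force-coupled, inducible Hek293 Trex D2 line challenged with EC80 dopamine. Hits then went into an HTRF assay in cells stably expressing D1, testing inhibition of the D1 response.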
For `C[C@H](O)C(=O)C1=Nc2c(nc(N)[nH]c2=O)NC1`, the “activity, negative = inhibition” value was -2.18%.
In the case of `CC(C)NC[C@H](O)COc1cccc2ccccc12`, the “activity, negative = inhibition” value is reported as -3.36%.
In the case of `Cc1cc(Cn2cnc3c2C[C@@H](C(=O)O)N(C(=O)C(c2ccccc2)c2ccccc2)C3)ccc1N`, the “activity, negative = inhibition” value is reported as -89.4%.
With `N#Cc1cc([N+](=O)[O-])c2sc(C(N)=O)[n+]([O-])c2c1` the “activity, negative = inhibition” value was 5.91%.
With `N=C(N)c1ccccc1` the “activity, negative = inhibition” value was 3.62%.
With `Oc1ccc(/C=C/c2ccc(/C=C/c3ccc(O)cc3)c(Br)c2)cc1` the “activity, negative = inhibition” value was -6.39%.
With `CN(C)CCC(c1ccc(Br)cc1)c1ccccn1` (centres undefined) the “activity, negative = inhibition” value was 6.98%.
For `CCCCCCN(CCCCCC)C(=O)Cc1c(-c2ccc(F)cc2)[nH]c2ccccc12`, the “activity, negative = inhibition” value was -8.43%.
With `O=C(O)/C=C/c1ccc(O)c(O)c1` the “activity, negative = inhibition” value was -2.56%.
For `CCc1ccc2c(-c3cccc(Cl)c3)nc(=O)n(CC)c2n1`, the “activity, negative = inhibition” value was -2.35%.
With `CNCCc1cnc(CCC(c2ccccc2)c2ccccc2)[nH]1` the “activity, negative = inhibition” value was -0.849%.
In the case of `C[C@@H](NCCc1ccc(O)cc1)[C@@H](O)c1ccc(O)cc1`, the “activity, negative = inhibition” value is reported as -3.17%.
In the case of `CC[n+]1c(/C=C/C=C2/N(C)c3ccccc3C2(C)C)sc2ccccc21`, the “activity, negative = inhibition” value is reported as -0.507%.
In the case of `Cc1nc2n(c(=O)c1CCN1CCC(c3noc4cc(F)ccc34)CC1)CCCC2O` (centres undefined), the “activity, negative = inhibition” value is reported as -2.77%.
With `COc1ccc(CCn2nnnc2C2(c3ccc(C)cc3)CC2)cc1` the “activity, negative = inhibition” value was -0.342%.
With `O=c1cc(-c2ccccc2F)[nH]c2cc3c(cc12)OCO3` the “activity, negative = inhibition” value was 12.4%.
With `c1ccc(C(NCc2cccnc2)(c2ccccc2)c2ccccc2)cc1` the “activity, negative = inhibition” value was -7.29%.
With `Nc1ncnc2c1nc(Br)n2C1OC2COP(=O)(O)O[C@@H]2C1O` (some centres undefined) the Potency was 11600 nM (active).
For `Cn1cc(C(=O)OCC2CCN(CCNS(C)(=O)=O)CC2)c2ccccc21`, the “activity, negative = inhibition” value was -1.19%.
In the case of `O=c1cc(-c2ccccc2)[nH]c2nc(Cl)ccc12`, the “activity, negative = inhibition” value is reported as -4.97%.
For `Cn1cc(C(F)(F)F)nc1-c1ccc(OCC(O)CNCCOc2ccc(O)c(C(N)=O)c2)cc1` (centres undefined), the “activity, negative = inhibition” value was -6.44%.
In the case of `Nc1nc2c(cnn2CCc2ccccc2)c2nc(-c3ccco3)nn12`, the “activity, negative = inhibition” value is reported as 7.21%.
In the case of `Brc1c(Br)c(Br)c2[nH]cnc2c1Br`, the “activity, negative = inhibition” value is reported as -2.13%.
For `O=C(N[C@@H](Cc1ccccc1)C(=O)CCl)OCc1ccccc1`, the “activity, negative = inhibition” value was 7.95%.
For `C=C1C[C@@]23CC[C@H]4[C@@](C)(CCC[C@@]4(C)C(=O)OC4OC(CO)C(O)C(O)C4O)[C@@H]2CC[C@]1(OC1OC(CO)C(O)C(O)C1OC1OC(CO)C(O)C(O)C1O)C3` (some centres undefined), the “activity, negative = inhibition” value was 2.68%.
In the case of `CN1Cc2sccc2C(c2ccc(O)c(O)c2)C1` (centres undefined), the Potency is reported as 16.4 nM (active).
For `Nc1ncnc2c1c(-c1ccc(Oc3ccccc3)cc1)cn2C1CCCC1`, the “activity, negative = inhibition” value was 5.18%.
In the case of `CCCCCCCC/C=C\CCCCCCCC(=O)NCCc1ccc(O)c(O)c1`, the Potency is reported as 651 nM (active).
For `COc1cc(/C=C(\C#N)C(=O)Nc2nnc(C(F)(F)F)s2)ccc1OCc1ccc(C(F)(F)F)cc1C(F)(F)F`, the “activity, negative = inhibition” value was 9.02%.
In the case of `O=c1oc(Cl)c(Cl)c2ccccc12`, the “activity, negative = inhibition” value is reported as -2.59%.
For `COc1ccc(-c2cc3ncc(C)n3c(Nc3ncccc3C(N)=O)n2)cc1OC`, the “activity, negative = inhibition” value was -2.46%.
With `O=C1Nc2ccc(I)cc2/C1=C/c1cc(Br)c(O)c(Br)c1` the “activity, negative = inhibition” value was 4.42%.
In the case of `COc1cc([C@@H]2c3cc4c(cc3[C@H](O)C3COC(=O)[C@@H]32)OCO4)cc(OC)c1OC` (some centres undefined), the “activity, negative = inhibition” value is reported as -3.38%.
In the case of `NCC(O)C1CCCCCCC1` (centres undefined), the “activity, negative = inhibition” value is reported as -9.05%.
